Source: PubChem
ALOX12 inh = Primary qHTS assay for inhibitors of human arachidonate 12S-lipoxygenase (ALOX12): Round 2 | Polyunsaturated fatty acid lipoxygenase ALOX12 (Homo sapiens), P18054 | purified 12hLO, xylenol orange hydroperoxide absorbance | Potency, µM (titrated, usually from 108 µM), for inactives: at the top dose activity change, negative = inhibition, most hits filed as inhibitors | hit rate 1.1% among 580,000 | AID 1671190, 2021; further: on the % scale 0 is the no-effect control and ±100 the full control effect
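Purified human 12hLO at 150 nM in 25 mM Hepes, 0.01% Triton X-100, pH 7.0, preincubated 15 min at room temperature with compound. Reaction started with 40 uM arachidonic acid, 30 min at room temperature. Hydroperoxide measured by Fe-xylenol orange, 573/405 nm absorbance ratio.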
PINK1 expr mod = A Quantitative High throughput Screen to Identify Chemical Modulators of PINK1 Expression. AID 624263, 2012. PINK1 immunofluorescence, high-content cytometry, 24 h. Potency, µM (top dose mostly 76.6 µM), for the others: at the highest dose activation (PINK1 increase), actives largely listed as activators. hit rate 0.2% among 410,000; active means well fitted activation curve with a large enough effect; inconclusive means small, poorly fitted or top-dose-only effect; cell line not stated here; further: % of control where 0% means no effect; nearly all actives have a fitted effect of over 65% in size
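PINK1 protein, normally rapidly degraded, was detected by immunofluorescence after 24 hour compound treatment of a stable cell line. Titration data (5 concentrations) came from laser-scanning cytometry, with CCCP-treated wells as controls.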
SW480 rereplic = A quantitative high throughput screen for small molecules that induce DNA re-replication in SW480 colon adenocarcinoma cells; hit rate 1.8% among 340,000; Potency, µM (series often up to 46.1 µM), for the others: at the highest dose re-replication activation, hits mostly activators; SW480 DNA re-replication, Hoechst DNA content imaging, 48 h; further: % of control where 0% means no effect; nearly all actives have a fitted effect of over 55% in size
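Image-based DNA-content assay: after two days of treatment, nuclei were labelled with the DNA dye Hoechst and imaged, and hits were compounds raising the count of nuclei showing high fluorescence intensity.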
KB-3-1 tox = qHTS assay for MDR1-selective chemotherapeutics: Primary screen using the parental adenocarcinoma cell KB-3-1. KB-3-1 viability, CellTiter-Glo ATP luminescence, 72 h. Potency, µM (series often up to 46.1 µM), usual class: cytotoxic. hit rate 1.4% among 400,000; further: on the % scale 0 is the no-effect control and ±100 the full control effect; nearly all actives have a fitted effect of over 60% in size
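Screening of KB-3-1 cells (DMEM, 10% FBS, phenol-red free) ran from lowest to highest compound concentration; after 72 h at 37 °C viability was read luminescently and curves fitted.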
MCF10A rerep = A quantitative high throughput screen for small molecules that induce DNA re-replication in MCF 10a normal breast cells; MCF 10A DNA re-replication, Hoechst nuclear intensity, 48 h; Potency, µM (top dose mostly 46.1 µM), without a hit: top-dose activity, positive = re-replication, usual class: activators; hit rate 2.9% among 350,000; further: % of control where 0% means no effect; nearly all actives have a fitted effect of over 50% in size
KB-V1 MDR tox = qHTS assay for MDR1-selective chemotherapeutics: Primary screen using the drug-selected MDR subline cells KB-V1; KB-V1 MDR cells viability, CellTiter-Glo, 72 h; Potency, µM (top dose mostly 46.1 µM), most hits filed as cytotoxic; hit rate 3.4% among 400,000; further: on the % scale 0 is the no-effect control and ±100 the full control effect; nearly all actives have a fitted effect of over 60% in size
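qHTS viability screen in drug-selected KB-V1 MDR cells: 72 h compound treatment at 37 degrees C, ATP luminescence end point.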
Active calls of the source: *; [ ] = remark or other dose. In the library only some 5.8% were active in any assay of this set; here they are far more common. Unless noted, the call rests on the fitted dose curve; in most records, active means well fitted curve in the direction sought with a large enough effect; inconclusive means small, poorly fitted or top-dose-only effect, or another doubt; inactive means no such curve, though single readings can be large; an effect the other way counts as inactive or inconclusive. Potency means the concentration at half of the fitted maximal effect.

`Cc1[nH]c2ccccc2c1C1c2ccccc2C(=O)N1CC(=O)N1CCN(C)CC1` (stereo unspecified) gave ALOX12 inh -2%.
Screening COCc1ccc(C(=O)Nc2ccccc2C(=O)NCc2cccnc2)cc1 returned ALOX12 inh 8%, PINK1 expr mod 0%, SW480 rereplic -1%, KB-3-1 tox inactive, MCF10A rerep 6% and KB-V1 MDR tox inconclusive.
Cc1ccc(OCC(=O)Nc2cc(-c3nn4c(C)nnc4s3)ccc2C)cc1 was read as ALOX12 inh 3%[57.4 µM], PINK1 expr mod 7%, SW480 rereplic -9%, KB-3-1 tox 18µM*, MCF10A rerep -4% and KB-V1 MDR tox inconclusive.
For N#C/C(=N\Nc1ccc(S(=O)(=O)N2CCCCC2)cc1)C(N)=S the results were ALOX12 inh 50µM*, PINK1 expr mod 2%, SW480 rereplic -4%, KB-3-1 tox inactive, MCF10A rerep -1% and KB-V1 MDR tox inactive.
For C=CCn1c(C)cc(C(=O)CSc2nnc(NCc3ccccc3)s2)c1C the results were ALOX12 inh 1%, PINK1 expr mod 8%[38.3 µM], SW480 rereplic inconclusive, KB-3-1 tox 13µM*, MCF10A rerep 3.7µM* and KB-V1 MDR tox 10µM*.
Screening CCOC(=O)c1sc(-c2ccc(OC)cc2)cc1N returned ALOX12 inh 3%, PINK1 expr mod 2%, SW480 rereplic 18%, KB-3-1 tox inactive, MCF10A rerep inconclusive and KB-V1 MDR tox inactive.
Screening COc1ccc(CNc2nc(SCC(=O)NCc3ccco3)nc3ccccc23)cc1 returned ALOX12 inh -28%, PINK1 expr mod 4%[38.3 µM], SW480 rereplic -1%, KB-3-1 tox inactive, MCF10A rerep 20% and KB-V1 MDR tox 6.5µM*.
Screening CC1=C[C@@H](CNC(=O)C(C)(C)C)[C@H](C(C)C)C[C@H]1CC(=O)N(C)Cc1cccnc1 returned ALOX12 inh 9%[176 µM].
Cc1ccc(-n2nnnc2-c2cnc3ccc(Cl)cc3c2-c2ccccc2)cc1 was read as ALOX12 inh 16%, PINK1 expr mod 9%, SW480 rereplic inconclusive, KB-3-1 tox 7.3µM*, MCF10A rerep 21µM* and KB-V1 MDR tox inconclusive.
For O=C(c1ccc(Cl)cc1)N1CCN(c2ccc(F)cc2)CC1 the results were ALOX12 inh inconclusive, PINK1 expr mod 0%, SW480 rereplic -7%, KB-3-1 tox inactive, MCF10A rerep 5% and KB-V1 MDR tox 16µM*.
`CCCCn1c(=NC(=O)c2ccc3c(c2)OCO3)c(C#N)cc2c(=O)n3cccc(C)c3nc21` gave ALOX12 inh inconclusive, PINK1 expr mod -1%, SW480 rereplic inconclusive, KB-3-1 tox inconclusive, MCF10A rerep inconclusive and KB-V1 MDR tox inconclusive.
For CCOc1ccc(CNC(=O)c2ncoc2-c2ccc(C)s2)cc1OC the results were ALOX12 inh -26%.
CC(C)(C)n1nc(-c2ccc(F)cc2)c2c(N)ncnc21 was read as ALOX12 inh 142%, PINK1 expr mod 0%, SW480 rereplic 6%, KB-3-1 tox inactive, MCF10A rerep 6% and KB-V1 MDR tox inactive.
`Nc1c(C(=O)N2CCOCC2)sc2nc3c(cc12)CCCC3` gave ALOX12 inh 13%, PINK1 expr mod 1%, SW480 rereplic 2%, KB-3-1 tox inactive, MCF10A rerep -7% and KB-V1 MDR tox inactive.
